Reference: the supplement of paper PMC10646978
± gives the standard deviation.

These compounds were tested on RAW-Dual (murine macrophage reporter line) (assay: IRF reporter (Lucia luciferase) activity fold change vs agonist alone; higher = enhanced IRF activity). Details: modulator concentration 10 µM; agonist: 3'3'-cGAMP 10 ug/mL.
How it was run: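 RAW-Dual murine macrophage reporter cells were seeded at 50 000 per well in 384-well plates and pre-incubated 1 hour at 37 °C with compound pin-transferred to 10 μM final. After 1 hour, a PRR agonist was added and cells incubated overnight. Supernatant NF-κB (SEAP, QUANTI-Blue, 620 nm absorbance) and IRF (Lucia luciferase, QUANTI-Luc, luminescence) signals were divided by the mean agonist-only control on the same plate to give fold change. Two replicate plates were averaged, with errors by propagation.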

| SMILES | IRF reporter |
| --- | --- |
| CCCCc1oc2ccccc2c1C(=O)c1cc(I)c(OCCN(CC)CC)c(I)c1.Cl | 0.55 ± 0.033 |
| CN(C)c1ccc(C=NN2C(=O)c3cccc4cccc(c34)C2=O)cc1 | 1 ± 0.032 |
| COC(=O)C1=CN(CC2CCCO2)C=C(C(=O)OC)C1c1ccccc1OC (stereo unspecified) | 0.996 ± 0.059 |
| CN(C)C1C(O)=C(C(N)=O)C(=O)C2(O)C(O)=C3C(=O)c4c(O)cccc4C(C)(O)C3CC12.Cl (stereo unspecified) | 0.844 ± 0.056 |
| COc1ccccc1N1CCN(CCCNc2cc(=O)n(C)c(=O)n2C)CC1.Cl | 0.959 ± 0.029 |
| O=C(CCCCCN1C(=O)c2cccc3cccc(c23)C1=O)NO | 0.062 ± 0.0017 |
| O=C(Nc1cc(C(F)(F)F)cc(C(F)(F)F)c1)c1ccco1 | 0.715 ± 0.019 |
| CO[C@@]1(NC(=O)CSCC#N)C(=O)N2C(C(=O)[O-])=C(CSc3nnnn3C)CS[C@@H]21 [Prestw-700] | 1 ± 0.033 |
| Cc1nnc(NC(=O)c2cccc([N+](=O)[O-])c2)s1 | 1.05 ± 0.25 |
| COc1ccc(C2=CC(=Cc3cccc(OC)c3OC)C(=O)O2)c(OC)c1 | 1.04 ± 0.028 |
| Cc1ccc(NC(=O)CN2C(=O)c3ccccc3C2=O)c(C(=O)O)c1 | 0.982 ± 0.049 |
| CCC(C)(C)C(=O)O[C@H]1C[C@@H](C)C=C2C=C[C@H](C)[C@H](CC[C@@H]3C[C@@H](O)CC(=O)O3)[C@H]21 | 0.599 ± 0.061 |
| Cc1ccc(C(=O)NC(=S)Nc2nc(-c3cccc([N+](=O)[O-])c3)cs2)cc1C | 0.931 ± 0.17 |
| O=C(NCCN1CCOCC1)c1ccc(Cl)cc1 | 0.95 ± 0.048 |
| Cl.O=C1NCC2(CCN(CCc3ccccc3)CC2)O1 | 0.672 ± 0.042 |
| CCCc1nc2ccccc2c(NC(=O)CN2CCOCC2)c1CC.O=C(O)C(=O)O | 1 ± 0.048 |
| CC(C)(C)c1ccc(C(=O)Nc2nc3ccc([N+](=O)[O-])cc3s2)cc1 | 1.04 ± 0.23 |
| C1N2CN3CN1CN(C2)C3 | 0.961 ± 0.055 |
| O=S(=O)(Nc1ccnc2ccccc12)c1ccccc1 | 0.858 ± 0.03 |
| Cc1cc2c(cc1S(N)(=O)=O)S(=O)(=O)CCC2 | 1 ± 0.11 |
| C[C@H](N[C@@H](CCc1ccccc1)C(=O)O)C(=O)N1CCC[C@H]1C(=O)O.O.O | 1.17 ± 0.31 |

Same assay, conditions: modulator concentration 10 µM; agonist: LPS 0.1 ug/mL

| SMILES | IRF reporter |
| --- | --- |
| Cc1nc(C(=O)NCC(=O)O)c(O)c2ccc(Oc3ccccc3)cc12 | 1.09 ± 0.25 |
| CCN(CCO)CCCC(C)Nc1ccnc2cc(Cl)ccc12.O=S(=O)(O)O (stereo unspecified) | 1.08 ± 0.28 |
| COc1ccccc1C(=O)Nc1ccc(-c2nc3cc(C)ccc3o2)cc1 | 1.55 ± 0.11 |
| Cc1c(F)cc(C(=O)NC2CC2)cc1-c1ccc(C(=O)NCC(C)(C)C)cn1 | 0.808 ± 0.18 |
| CNC(=O)C(=O)Nc1cc(Cl)ccc1C | 1.25 ± 0.15 |
| CC(C)(C)C(=O)NCc1cccnc1-c1cccnc1 | 0.982 ± 0.061 |
| O=C(NN=Cc1ccc([N+](=O)[O-])s1)c1ccc(Br)cc1 | 1.18 ± 0.2 |
| Cc1cc(=O)n(CC(=O)N2CCC(c3ccccc3F)S(=O)(=O)CC2)cn1 (stereo unspecified) | 1.12 ± 0.081 |
| Br.Cc1ccc(Sc2ccccc2N2CCNCC2)c(C)c1 | 1.27 ± 0.32 |
| CCOC(=O)C1=C(C)NC(C)=C(C(=O)OC)C1c1ccc(Cl)cc1 (stereo unspecified) | 1.01 ± 0.1 |
| O=C(Nc1nc2ccc(Cl)cc2s1)c1ccc(Br)s1 | 1.06 ± 0.054 |
| CC(=O)c1c(C(C)=O)c(C)n(-c2ccccc2N)c1C | 1.3 ± 0.21 |
| O=Cc1ccc(OCc2cccc([N+](=O)[O-])c2)c(Br)c1 | 1.4 ± 0.09 |
| COc1ccccc1N1CCN(CC(O)COc2cccc3ccccc23)CC1 (stereo unspecified) | 1.6 ± 0.14 |
| CC(=O)Nc1ccc(CC(=O)N2C3C=CCC2CC3)cc1 (stereo unspecified) | 1.23 ± 0.14 |
| Cc1occc1C(=O)Nc1ccc([N+](=O)[O-])cc1Cl | 0.931 ± 0.12 |
| CC(=O)N1CCN(C(=O)Cn2cnc(-c3ccc(C)cc3)cc2=O)CC1 | 1.17 ± 0.24 |
| O=C(Oc1ccc(C=Nc2ccc([N+](=O)[O-])cc2)cc1)c1ccccc1 | 0.985 ± 0.12 |
| NC(=O)NCC(N)C(=O)O (stereo unspecified) | 0.963 ± 0.12 |
| CCCCc1oc2ccccc2c1C(=O)c1cc(I)c(OCCN(CC)CC)c(I)c1.Cl | 1.6 ± 0.12 |

| SMILES | IRF reporter |
| --- | --- |
| CN(C)c1ccc(C=NN2C(=O)c3cccc4cccc(c34)C2=O)cc1 | 1.28 ± 0.23 |
| COC(=O)C1=CN(CC2CCCO2)C=C(C(=O)OC)C1c1ccccc1OC (stereo unspecified) | 1.34 ± 0.094 |
| CN(C)C1C(O)=C(C(N)=O)C(=O)C2(O)C(O)=C3C(=O)c4c(O)cccc4C(C)(O)C3CC12.Cl (stereo unspecified) | 0.937 ± 0.1 |
| COc1ccccc1N1CCN(CCCNc2cc(=O)n(C)c(=O)n2C)CC1.Cl | 1.21 ± 0.4 |
| O=C(CCCCCN1C(=O)c2cccc3cccc(c23)C1=O)NO | 0.581 ± 0.061 |
| O=C(Nc1cc(C(F)(F)F)cc(C(F)(F)F)c1)c1ccco1 | 1.07 ± 0.23 |
| CO[C@@]1(NC(=O)CSCC#N)C(=O)N2C(C(=O)[O-])=C(CSc3nnnn3C)CS[C@@H]21 [Prestw-700] | 1.47 ± 0.13 |
| Cc1nnc(NC(=O)c2cccc([N+](=O)[O-])c2)s1 | 1.06 ± 0.049 |
| COc1ccc(C2=CC(=Cc3cccc(OC)c3OC)C(=O)O2)c(OC)c1 | 1.27 ± 0.18 |
| Cc1ccc(NC(=O)CN2C(=O)c3ccccc3C2=O)c(C(=O)O)c1 | 1.32 ± 0.098 |
| CCC(C)(C)C(=O)O[C@H]1C[C@@H](C)C=C2C=C[C@H](C)[C@H](CC[C@@H]3C[C@@H](O)CC(=O)O3)[C@H]21 | 0.747 ± 0.062 |
| Cc1ccc(C(=O)NC(=S)Nc2nc(-c3cccc([N+](=O)[O-])c3)cs2)cc1C | 1.08 ± 0.094 |
| O=C(NCCN1CCOCC1)c1ccc(Cl)cc1 | 1.26 ± 0.43 |
| Cl.O=C1NCC2(CCN(CCc3ccccc3)CC2)O1 | 1.54 ± 0.26 |
| CCCc1nc2ccccc2c(NC(=O)CN2CCOCC2)c1CC.O=C(O)C(=O)O | 1.48 ± 0.27 |
| CC(C)(C)c1ccc(C(=O)Nc2nc3ccc([N+](=O)[O-])cc3s2)cc1 | 0.986 ± 0.074 |
| C1N2CN3CN1CN(C2)C3 | 0.958 ± 0.092 |
| O=S(=O)(Nc1ccnc2ccccc12)c1ccccc1 | 1.12 ± 0.11 |
| Cc1cc2c(cc1S(N)(=O)=O)S(=O)(=O)CCC2 | 0.95 ± 0.044 |
| C[C@H](N[C@@H](CCc1ccccc1)C(=O)O)C(=O)N1CCC[C@H]1C(=O)O.O.O | 0.953 ± 0.057 |
